PubChem BioAssay AID1159580 (chemical genetic matrix, 2015)
Hit rate of the full screen: of about 5,500 compounds, about 2,000 (36%) were called active. About 18% were inconclusive and are not listed. Rule as the data show it: active = normalized growth mostly below about 0.91 (no sharp cut-off); inconclusive = no clear call, values can overlap the other calls; inactive = mostly above about 0.92. This is one part of the list.

Experiment: chemical genetic growth profiling, strain panel (AID 1159580);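 also: tested at 20 µM; growth read once vehicle control cultures reached saturation at 30 °C; 1 = growth at the plate median or of vehicle wells; lower values mean less growth of the strain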
Details: growth OD
[1] = S. cerevisiae deletion strains, locus YAL013W, strain DEP1, active compounds read low
[2] = S. cerevisiae deletion strains, locus YBR229C, strain ROT2, active compounds read low
[3] = S. cerevisiae deletion strains, locus YDL101C, strain DUN1, active compounds read low
[4] = S. cerevisiae deletion strains, locus YDR150W, strain NUM1, active compounds read low
[5] = S. cerevisiae deletion strains, locus YEL061C, strain CIN8, active compounds read low
[6] = S. cerevisiae deletion strains, locus YGR078C, strain PAC10, active compounds read low
[7] = S. cerevisiae deletion strains, locus YHR030C, strain SLT2, active compounds read low
[8] = S. cerevisiae deletion strains, locus YJR043C, strain POL32, active compounds read low
[9] = S. cerevisiae deletion strains, locus YJR075W, strain HOC1, active compounds read low
[10] = S. cerevisiae deletion strains, locus YLR039C, strain RIC1, active compounds read low
[11] = S. cerevisiae deletion strains, locus YLR262C, strain YPT6, active compounds read low
[12] = S. cerevisiae deletion strains, locus YMR263W, strain SAP30, active compounds read low
[13] = S. cerevisiae deletion strains, locus YMR307W, strain GAS1, active compounds read low
[14] = S. cerevisiae deletion strains, locus YNL153C, strain GIM3, active compounds read low
[15] = S. cerevisiae deletion strains, locus YNL322C, strain KRE1, active compounds read low
[16] = S. cerevisiae deletion strains, locus YOL006C, strain TOP1, active compounds read low
[17] = S. cerevisiae deletion strains, locus YPL055C, strain LGE1, active compounds read low
[18] = S. cerevisiae deletion strains, locus YPL241C, strain CIN2, active compounds read low

Measured: normalized growth

Cc1oc(S(=O)(=O)N(C)C)cc1C(=O)O
inactive: [1] 1.03 | [2] 1 | [3] 0.952 | [4] 1 | [5] 1.02 | [6] 1.01 | [7] 1.06 | S. cerevisiae deletion strains, locus YHR087W, strain rtc3, active compounds read low 1.03 | S. cerevisiae deletion strains, locus YJL187C, strain SWE1, active compounds read low 0.997 | [8] 0.987 | [9] 1 | [10] 1.07 | S. cerevisiae deletion strains, locus YLR058C, strain SHM2 (second series), active compounds read low 1 | S. cerevisiae deletion strains, locus YLR085C, strain ARP6, active compounds read low 1.08 | [11] 1.01 | S. cerevisiae deletion strains, locus YML094W, strain GIM5, active compounds read low 1.06 | S. cerevisiae deletion strains, locus YMR219W, strain ESC1, active compounds read low 1.01 | [12] 0.985 | [13] 0.976 | [14] 1.01 | S. cerevisiae deletion strains, locus YNL298W, strain CLA4 (second series), active compounds read low 1 | [15] 1 | S. cerevisiae deletion strains, locus YNR030W, strain Alg12, active compounds read low 1.02 | [16] 1.06 | [17] 1.08 | [18] 1.09 | S. cerevisiae deletion strains, locus YPR135W, strain CTF4, active compounds read low 1.34

O=C(CCCCCCCCCCCCC1CCCC1)Nc1ccc(S(=O)(=O)c2ccc(NC(=O)CCCCCCCCCCCCC3CCCC3)cc2)cc1
inactive: [1] 1.01 | S. cerevisiae deletion strains, locus YBR021W, strain FUR4, active compounds read low 1.04 | [2] 1.02 | S. cerevisiae deletion strains, locus YCL029C, strain bik1, active compounds read low 0.992 | S. cerevisiae deletion strains, locus YDL035C, strain GPR1, active compounds read low 1.02 | S. cerevisiae deletion strains, locus YDL074C, strain BRE1, active compounds read low 1.07 | [3] 1.03 | S. cerevisiae deletion strains, locus YDL134C, strain PPH21, active compounds read low 1.03 | S. cerevisiae deletion strains, locus YDL185W, strain tfp1, active compounds read low 1.01 | S. cerevisiae deletion strains, locus YDL192W, strain arf1, active compounds read low 0.997 | S. cerevisiae deletion strains, locus YDR101C, strain arx1, active compounds read low 0.989 | [4] 1.02 | S. cerevisiae deletion strains, locus YDR162C, strain NBP2, active compounds read low 1.03 | S. cerevisiae deletion strains, locus YDR318W, strain mcm21, active compounds read low 0.989 | S. cerevisiae deletion strains, locus YDR388W, active compounds read low 0.983 | S. cerevisiae deletion strains, locus YDR502C, strain sam2, active compounds read low 1 | [5] 1.02 | S. cerevisiae deletion strains, locus YER110C, active compounds read low 0.99 | S. cerevisiae deletion strains, locus YER155C, strain BEM2, active compounds read low 1.02 | S. cerevisiae deletion strains, locus YER167W, strain BCK2, active compounds read low 1.03 | S. cerevisiae deletion strains, locus YGL078C, strain dbp3, active compounds read low 0.992 | S. cerevisiae deletion strains, locus YGL086W, strain mad1, active compounds read low 1 | S. cerevisiae deletion strains, locus YGL248W, strain PDE1, active compounds read low 1.03 | [6] 1.03 | S. cerevisiae deletion strains, locus YGR135W, strain pre9, active compounds read low 1.01 | S. cerevisiae deletion strains, locus YGR229C, strain SMI1, active compounds read low 1.03 | S. cerevisiae deletion strains, locus YGR252W, strain gcn5, active compounds read low 0.984 | [7] 1.02 | S. cerevisiae deletion strains, locus YHR079C, strain IRE1 (second series), active compounds read low 0.99 | S. cerevisiae deletion strains, locus YHR094C, strain hxt1, active compounds read low 0.996 | S. cerevisiae deletion strains, locus YHR129C, strain ARP1, active compounds read low 1.02 | S. cerevisiae deletion strains, locus YHR200W, strain rpn10, active compounds read low 0.998 | S. cerevisiae deletion strains, locus YIL066C, strain RNR3, active compounds read low 1.02 | S. cerevisiae deletion strains, locus YIL073C, strain SPO22, active compounds read low 0.99 | S. cerevisiae deletion strains, locus YIL125W, strain kgd1, active compounds read low 1 | S. cerevisiae deletion strains, locus YIR030C, strain dcg1, active compounds read low 0.99 | S. cerevisiae deletion strains, locus YJL095W, strain BCK1, active compounds read low 1.04 | S. cerevisiae deletion strains, locus YJL134W, strain LCB3, active compounds read low 1.02 | S. cerevisiae deletion strains, locus YJL168C, strain set2, active compounds read low 1 | S. cerevisiae deletion strains, locus YJL187C, strain SWE1 (second series), active compounds read low 1.02 | [8] 1.03 | [9] 1.03 | S. cerevisiae deletion strains, locus YKL009W, strain mrt4, active compounds read low 0.991 | S. cerevisiae deletion strains, locus YKL068W, active compounds read low 1 | S. cerevisiae deletion strains, locus YKL085W, strain MDH1 (second series), active compounds read low 1 | S. cerevisiae deletion strains, locus YKL085W, strain MDH1, active compounds read low 1 | S. cerevisiae deletion strains, locus YKL190W, strain CNB1, active compounds read low 1.02 | S. cerevisiae deletion strains, locus YKR001C, strain vps1, active compounds read low 0.991 | [10] 1.04 | S. cerevisiae deletion strains, locus YLR058C, strain SHM2, active compounds read low 1.02 | S. cerevisiae deletion strains, locus YLR102C, strain apc9, active compounds read low 0.989 | [11] 1.03 | S. cerevisiae deletion strains, locus YLR268W, strain sec22, active compounds read low 0.997 | S. cerevisiae deletion strains, locus YLR330W, strain CHS5, active compounds read low 1.02 | S. cerevisiae deletion strains, locus YLR342W, strain FKS1 (second series), active compounds read low 1.03 | S. cerevisiae deletion strains, locus YLR371W, strain rom2, active compounds read low 1 | S. cerevisiae deletion strains, locus YLR418C, strain cdc73, active compounds read low 1 | S. cerevisiae deletion strains, locus YML016C, strain PPZ1, active compounds read low 1.03 | S. cerevisiae deletion strains, locus YML032C, strain rad52, active compounds read low 1 | S. cerevisiae deletion strains, locus YML124C, strain tub3, active compounds read low 0.99 | S. cerevisiae deletion strains, locus YMR078C, strain ctf18, active compounds read low 0.988 | S. cerevisiae deletion strains, locus YMR223W, strain ubp8, active compounds read low 0.989 | [12] 1.04 | [13] 0.981 | S. cerevisiae deletion strains, locus YNL067W, strain RPL9B, active compounds read low 1.04 | S. cerevisiae deletion strains, locus YNL128W, strain TEP1, active compounds read low 1.04 | [14] 1.02 | S. cerevisiae deletion strains, locus YNL233W, strain BNI4, active compounds read low 1.03 | S. cerevisiae deletion strains, locus YNL250W, strain rad50, active compounds read low 1 | S. cerevisiae deletion strains, locus YNL271C, strain bni1, active compounds read low 0.998 | S. cerevisiae deletion strains, locus YNL298W, strain CLA4, active compounds read low 1.01 | S. cerevisiae deletion strains, locus YNL307C, strain MCK1, active compounds read low 0.99 | [15] 1.02 | S. cerevisiae deletion strains, locus YNR052C, strain pop2, active compounds read low 0.993 | [16] 1.14 | S. cerevisiae deletion strains, locus YOL012C, strain htz1 0.857 | S. cerevisiae deletion strains, locus YOL147C, strain pex11, active compounds read low 0.992 | S. cerevisiae deletion strains, locus YOR061W, strain CKA2, active compounds read low 1.02 | S. cerevisiae deletion strains, locus YOR069W, strain VPS5, active compounds read low 1.01 | S. cerevisiae deletion strains, locus YOR136W, strain idh2, active compounds read low 0.994 | S. cerevisiae deletion strains, locus YOR144C, strain elg1, active compounds read low 0.993 | S. cerevisiae deletion strains, locus YOR184W, strain ser1, active compounds read low 0.99 | S. cerevisiae deletion strains, locus YOR316C, strain cot1, active compounds read low 0.998 | [17] 1.05 | [18] 1.01 | S. cerevisiae deletion strains, locus YPR119W, strain clb2, active compounds read low 0.984 | S. cerevisiae deletion strains, locus YPR141C, strain kar3, active compounds read low 0.996 | S. cerevisiae deletion strains, locus YPR163C, strain tif3, active compounds read low 0.993 | S. cerevisiae deletion strains, locus YPR167C, strain met16, active compounds read low 0.997 | S. cerevisiae deletion strains, strain wtn01, active compounds read low 0.997 | S. cerevisiae strains, strain wild type, active compounds read low 1.01
